Only some compounds are listed: those with a hit (about 3% of all), similar ones and a draw of the others.
Vc quorum ag: inducers of Vibrio cholerae quorum light production without autoinducers | V. cholerae BH1578 lux reporter, luminescence, 6 h | activation, % at 18.7 µM | 0.16% of 350,000 active; in the data active means activation mostly above about 9.7%, no sharp cut-off
BioA inh: BioA (M. tuberculosis) enzyme inhibition; 0.096% of 360,000 active; AID 602481; purified M. tuberculosis BioA enzyme, plate reader; inhibition, % at 9.99 µM; in the data active means inhibition above about 40%
GDH-TPI counter-1: counter-screen for M. tuberculosis FBA inhibitors: GDH-TPI coupled enzymes; 1.2% of 360,000 active; GDH-TPI coupled enzyme counterscreen, NADH absorbance; inhibition, % at 4.8 µM; in the data active means inhibition above about 30%;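 further: 0% = DMSO wells and 100% = wells lacking the enzyme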
Mtb FBA inh: Mtb fructose-bisphosphate aldolase inhibition | P9WQA3 | purified M. tuberculosis FBA, fluorescence read-out | inhibition, % at 1 µM | 2.3% of 360,000 active | AID 588726;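 further: 0% = vehicle and 100% = reference inhibitor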
Target sequence (P9WQA3 whole entry, looked up): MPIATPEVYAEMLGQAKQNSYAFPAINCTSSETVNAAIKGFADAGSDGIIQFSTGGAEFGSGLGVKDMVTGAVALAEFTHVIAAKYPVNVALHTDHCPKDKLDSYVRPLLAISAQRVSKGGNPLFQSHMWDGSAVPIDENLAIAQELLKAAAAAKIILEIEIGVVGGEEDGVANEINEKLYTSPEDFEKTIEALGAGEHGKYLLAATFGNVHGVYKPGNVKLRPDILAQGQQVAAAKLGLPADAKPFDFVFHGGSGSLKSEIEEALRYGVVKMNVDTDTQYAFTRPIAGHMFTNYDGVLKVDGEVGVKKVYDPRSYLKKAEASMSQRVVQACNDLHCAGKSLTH
Mtb FBA confirm: confirmation of M. tuberculosis fructose-bisphosphate aldolase inhibitors; shares compounds with Mtb FBA inh; purified M. tuberculosis FBA, fluorescence read-out; inhibition, % at 1 µM; 78% of 5,600 active; AID 651616;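 further: 0% = vehicle wells and 100% = reference inhibitor wells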
GDH-TPI counter-2: counter-screen for M. tuberculosis FBA inhibitors: GDH-TPI coupled enzyme inhibition; shares compounds with Mtb FBA inh; GDH-TPI coupled enzyme counterscreen, fluorescence; inhibition, % at 1 µM; 81% of 5,600 active; in the data active means inhibition above about 10%
* marks the source's active call; other numbers are inactive results; i = inactive; nt = no result shown; + = active, no number. Unless noted, no stated cut-off is given here; in the data, active means inhibition above about 27%; inactive means the rest.

SMILES	Vc quorum ag	BioA inh	GDH-TPI counter-1	Mtb FBA inh	Mtb FBA confirm	GDH-TPI counter-2
COc1ccccc1C(=O)Nc1ccc2c(c1)OC[C@H](C)N(C)C[C@@H](C)[C@H](OC)CN(C)C2=O	nt	-2	nt	nt	nt	nt
CC1(C(=O)N(c2ccccc2)C(C(=O)NC2CCCC2)c2ccccn2)CC(=O)N=C2C=CC=CN21 (stereo unspecified)	-1	-1	14	96*	107*	81*
COc1ccc2oc(C(=O)NC(C)c3ccccn3)c(C)c2c1 (stereo unspecified)	i	5	3	33*	94*	83*
Cc1ccc2c(c1)c(N=Nc1cccc(C(=O)O)c1)c(O)n2C	1	nt	2	-4	nt	nt
O=C(O)C1c2ccccc2C(=O)N(Cc2ccc(F)cc2)C1c1ccncc1 (stereo unspecified)	-1	-3	2	1	nt	nt
Cn1c2ccccc2c(=O)c2ccc(NCc3ccc4c(c3)OCO4)cc21	-1	0	15	88*	175*	110*
COc1cccc(/C=C2\Oc3cc(OCC(=O)N4CCCC4)ccc3C2=O)c1OC	-3	1	29	5	nt	nt
CCNC(=O)/C(C#N)=C/c1c(N2CCOCC2)nc2ccccn2c1=O	0	nt	5	42*	176*	136*
COc1ccc(CNC(=O)C2(C)Cc3c(-c4ccc(N(C)C)cc4)ccnc3O2)cc1OC (stereo unspecified)	i	0	19	55*	73*	50*
COc1ccc(-c2sc(C(=O)c3ccc(Cl)cc3Cl)cc2CC(=O)O)cc1	i	2	16	45*	73*	55*
OC1c2c(F)cccc2N=C2CCCCCN21 (stereo unspecified)	0	-2	12	48*	141*	138*
Nc1ccc2c(S(=O)(=O)O)cccc2c1S(=O)(=O)O	-3	0	17	53*	76*	81*
Cc1onc(-c2ccccc2Cl)c1C(=O)Nc1nnc(-c2ccc(Br)cc2)s1	0	-3	37*	92*	119*	99*
C[C@H](CO)N1C[C@H](C)[C@H](CN(C)Cc2ccc(C(F)(F)F)cc2)Oc2ccc(NC(=O)C3CCCCC3)cc2CC1=O	nt	-1	nt	nt	nt	nt
Cc1ccc(-c2cc(C(=O)NCCN3CCOCC3)c3ccccc3n2)o1	-1	-1	23	43*	120*	90*
N#Cc1c(N2CCOCC2)nc(-c2ccco2)c2c1CCCC2	i	0	16	37*	93*	71*
CCCc1cc(=O)oc2c(C)c(OCC(=O)NCCCn3ccnc3)ccc12	-1	-1	7	11	nt	nt
CC(C)CNC(=O)/C(C#N)=C1\N=C(NC(=O)c2ccco2)c2ccccc21	3	-2	29	-2	nt	nt
CCN(CC)S(=O)(=O)c1ccc(OCC(=O)NC2CCS(=O)(=O)C2)c([N+](=O)[O-])c1 (stereo unspecified)	0	nt	-4	-1	nt	nt
CCOC(=O)C1=C(c2ccccc2)OC(N)=C(C#N)C1c1ccncc1 (stereo unspecified)	-1	0	6	43*	67*	66*
CN(C)CC(=O)N1[C@@H]2c3ccc(C4=CCCC4)c(=O)n3C[C@H]1[C@H](CO)[C@H]2C(=O)NCC1CCCCC1	nt	-1	nt	nt	nt	nt
C=CCNC(=S)N/N=C/c1ccc(-c2ccc(OC)cc2)o1	0	nt	14	29*	-6	-6
O=C(c1nnc(Cc2ccc(Cl)cc2)o1)N1CCOCC1	0	-1	8	-2	nt	nt
CCOc1ccc(C(NC(C)=O)c2ccc(OC)c(OC)c2)cc1 (stereo unspecified)	i	-4	-1	-4	nt	nt
CS(=O)(=O)Nc1ccc2c(c1)[C@@H]1C[C@H](CC(=O)NCc3ccccc3)O[C@H](CO)[C@@H]1O2	nt	3	nt	nt	nt	nt
SMILES	Vc quorum ag	BioA inh	GDH-TPI counter-1	Mtb FBA inh	Mtb FBA confirm	GDH-TPI counter-2
NNC(=O)/C(=C\c1ccco1)NC(=O)c1ccco1	0	0	35*	-1	nt	nt
CC(=O)Nc1cc(-c2ccccc2Cl)cn2c(-c3ccc(S(C)(=O)=O)cc3)cnc12	i	9	12	42*	+	183*
C[C@@H]1CN([C@H](C)CO)C(=O)Cc2cc(NC(=O)CCC(F)(F)F)ccc2O[C@H]1CN(C)S(=O)(=O)c1cccs1	nt	6	nt	nt	nt	nt
Nc1ccc(C(=O)Nc2ccc3nc(-c4ccncc4)[nH]c3c2)cc1	i	nt	17	-1	nt	nt
C[C@H](CO)N1C[C@H](C)[C@@H](CN(C)C(=O)Nc2cccc3ccccc23)Oc2ccc(NC(=O)CCC(F)(F)F)cc2C1=O	nt	0	nt	nt	nt	nt
CCOc1ccccc1NC(=O)CSc1nc2nc(-c3cccs3)cc(C(F)(F)F)c2c(=O)[nH]1	3	nt	13	58*	73*	50*
COc1cccc(C(=O)Nc2ccc(-c3nc4ccccc4o3)c(O)c2)c1	-6	0	33*	43*	46*	33*
